# HDAC3 inh = blocks human histone deacetylase 3; recombinant HDAC3, fluorogenic peptide/trypsin coupled, fluorescence; O15379; inhibition, % at 8.3 µM; 0.15% of 320,000 active; in the data active = inhibition above about 26%, passing the limit was not always enough
# hiPSC survival = increases survival of single human iPS cells. hiPSC single-cell survival, ATPlite luminescence; 100% = ROCK inhibitor wells, 0% = DMSO. survival enhancement, % at 20 µM. 0.044% of 360,000 active; in the data active = survival enhancement above about 18%;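 note: cells exposed to compounds for 16 hours before the ATP read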
# LANA-H2A inh = blocks KSHV LANA binding to histone H2A/H2B | Q9QR71 | cell-free LANA-H2A/H2B peptide, fluorescence polarization | inhibition, % (no concentration beside the values) | 0.6% of 320,000 active | AID 2629; in the data active = inhibition mostly above about 10%, no sharp cut-off; inactive = mostly below about 6.7%
# DAGLB inhibitor = diacylglycerol lipase beta (human) inhibition; HEK293T DAGLB membrane lysate, EnzChek fluorogenic substrate; inhibition, % at 5.17 µM; 0.059% of 340,000 active; in the data active = inhibition above about 34%
# A number is an active result; n = inactive; x = no result given; + = active, no number; ! = not confirmed by another sample. A selection: hits, their analogues and other compounds. The true share with any hit is near 0.79%.
SMILES,HDAC3 inh,hiPSC survival,LANA-H2A inh,DAGLB inhibitor
Cc1nc2sccn2c(=O)c1CCN1CCC(=C(c2ccc(F)cc2)c2ccc(F)cc2)CC1,n,n,8.3,n
CC(C(=O)Nc1nnc(C2CC2)s1)N1C(=O)C2CC=CCC2C1=O (stereo unspecified),n,n,13,n
CC1=C(C(=O)OC(C)C)C(c2cccs2)C(C(=O)OC(C)C)=C(C)N1,29,n,n,n
CC(C)c1nnc(NC(=O)Cc2cccs2)s1,n,n,n,n
COC(=O)C(CCCN1C(=O)c2ccccc2C1=O)(NC(C)=O)c1nn[nH]n1 (stereo unspecified),n,n,19,n
COc1cccc(NC(=O)CN(C)C(=O)C23CC4CC(CC(Cl)(C4)C2)C3)c1,n,n,42,n
O=[N+]([O-])c1ccccc1OCCNCc1ccccc1,n,n,n,n
CSc1nccc(Oc2cncc(Cl)c2)n1,n,n,11,n
C[C@H](CO)N1C[C@H](C)[C@@H](CN(C)S(=O)(=O)c2ccccc2)Oc2ccc(NC(=O)CCC(F)(F)F)cc2C1=O,n,n,28.3,n
CC(OC(=O)Cn1c(C(F)(F)F)nc2ccccc21)C(=O)N1CCCc2ccccc21 (stereo unspecified),n,n,26,n
O=C(Oc1ccc(-c2ccccc2)cc1)c1ccco1,x,n,x,n
COc1ccccc1NS(=O)(=O)c1ccc2oc(SCC(C)=O)nc2c1,42,n,n,n
CC(O)c1cccc(-c2ccc(CN3C[C@]4(CO)O[C@@H](CO)C[C@@H]4S3(=O)=O)cc2)c1 (stereo partly specified),x,n,x,n
O=C(CSc1cccc[n+]1[O-])Nc1ccccc1C(F)(F)F,n,n,n,n
CCNc1nc(NCC)nc(N/N=C/c2ccc(N(C)C)cc2)n1,n,n,64.9,n
O=c1c2ccccc2sn1-c1ccccc1,49,n,n,n
Cc1ccc(-n2ncc3c(=O)n(CC(=O)N(C(C)C)C(C)C)cnc32)cc1,n,n,n,n
C[C@H](CO)N1C[C@H](C)[C@@H](CN(C)C)Oc2c(NC(=O)CCCCCC(=O)Nc3ccccc3N)cccc2C1=O,67.2,n,n,n
COc1cc(C(=O)O/N=C2/C=C(C)C(=O)C=C2C)cc(OC)c1OC,35,n,n,n
CC(=O)Nc1ccc(NC(=O)CCCN2C(=O)c3ccccc3C2=O)cc1,n,n,n,n
O=C(CCc1c[nH]c2ccccc12)N1CCCCCCC1,n,n,60,n
CC1(C(=O)NS(=O)(=O)c2cccc(Cl)c2)CCN1C(=O)Cc1cc(F)ccc1F (stereo unspecified),x,n,x,x
O=C(COc1ccccc1)NCC(=O)N1CCCCCC1,n,n,50,n
COc1cccc(N2C(=O)C3NN=C(C(=O)CN4C(=O)c5ccccc5C4=O)C3C2=O)c1 (stereo unspecified),n,n,n,x
O=C(NNS(=O)(=O)c1ccc([N+](=O)[O-])cc1)c1ccc([N+](=O)[O-])cc1,n,n,n,n
SMILES,HDAC3 inh,hiPSC survival,LANA-H2A inh,DAGLB inhibitor
CC(=O)Nc1ccc(C(=O)CSc2nccc(=O)[nH]2)cc1,62,n,n,x
COC(=O)c1ccc(CN2CCC(CO)(Cc3ccccc3Cl)CC2)cc1,n,n,n,n
Cc1sc(-c2ccccn2)nc1OC(=O)c1ccc(Cl)c(Cl)c1,n,19.4,n,n
C[C@H](CO)N1C[C@H](C)[C@@H](CN(C)Cc2ccccc2)Oc2ccc(NC(=O)CCCCCC(=O)Nc3ccccc3N)cc2C1=O,74.8,n,n,n
COc1ccccc1/C=C/C(=O)NC(=S)Nc1ccccn1,n,n,8.0,n
COc1ccc(NC(=S)NNC(=S)Nc2cccc(C(F)(F)F)c2)cc1,27.9,n,n,n
COc1ccc(CN(C)C(=O)c2ccccc2Sc2ccccc2C#N)c(OC)c1,n,n,n,n
CN(C)CCOCCOc1ccc(Cl)cc1Br,n,n,12,n
COC(=O)c1ccc(C(=O)OC)c(NC(=O)CSc2cccc[n+]2[O-])c1,n,22.0,n,n
Cc1c(C)c2ccc(OCC(=O)N3CCOCC3)c(C)c2oc1=O,n,n,+,n
Cc1nnc(SCC2=C(C(=O)O)N3C(=O)C(NC(=O)Cn4cnnn4)C3SC2)s1 (stereo unspecified),n,n,n,n
Cc1ccc(S(=O)(=O)NC(=O)Nc2ccc(C)cn2)cc1,n,n,n,n
Cc1csc(-c2coc3cc(O)cc(C)c3c2=O)n1,n,n,8.1,n
CC(C)(C=O)C1=CC(=O)c2ccccc2C1=O,n,n,+,n
OCCCc1nc2n(n1)C(c1ccccc1)C=C(c1ccc(F)cc1)N2 (stereo unspecified),n,n,n,n
O=C(NC(=S)Nc1cccc2ncccc12)c1ccco1,n,n,n,n
Cc1ccc(C(C[N+](=O)[O-])Sc2ccc(N)cc2)cc1 (stereo unspecified),n,n,n,n
C[C@H](CO)N1C[C@H](C)[C@@H](CN(C)Cc2ccncc2)Oc2c(NC(=O)CCCCCC(=O)Nc3ccccc3N)cccc2C1=O,57.0,n,n,n
CCC(C)[C@H](NC(=O)NCCC1=CCCCC1)C(=O)O (stereo partly specified),n,n,35,n
CCc1ccc(C(=O)NNC(=O)c2c(CC)noc2C)cc1,n,n,n,n
COCOCCn1cc(CN2CCS(=O)(=O)N(Cc3ccc(-c4ccc(OC)nc4)cc3)C(C(C)C)C2=O)nn1 (stereo unspecified),x,n,x,n
O=C(NNc1ccccc1Br)C(O)(c1cccc(C(F)(F)F)c1)c1cccc(C(F)(F)F)c1,n,n,n,n
Cc1cc(N2CC(C)OC(C)C2)nc(C(C)C)n1 (stereo unspecified),n,n,+,n
FC(F)(F)c1cccnc1-n1cncn1,n,n,13,n
Cc1ccc2c(c1)N(CC(=O)NC1CCC(C)CC1)C(=O)c1cccnc1O2 (stereo unspecified),n,n,n,n
SMILES,HDAC3 inh,hiPSC survival,LANA-H2A inh,DAGLB inhibitor
N=C(N)c1ccc(OCCCCCOc2ccc(C(=N)N)cc2)cc1,61,n,n,n
O=C(O/N=C(/c1ccccc1)c1ccncc1)c1ccc(F)cc1,31,n,n,x
O=C(COc1ccc(F)cc1)OCCN1CCOCC1,n,n,34,n
COc1ccccc1NC(=O)C(C)N(C)CCOc1ccccc1 (stereo unspecified),n,n,n,n
O=C(COc1ccc(Cl)cc1)NCC(=O)N/N=C/c1cccs1,n,n,n,n
C=CCC[C@@H](Cc1ccc(F)cc1)C(=O)OC[C@@H]1CCCN1C(=O)[C@@H](CC=C)CC(=O)N[C@@H](CO)Cc1ccccc1,35,n,n,n
CC(=O)Nc1ccc(CN2C(=O)C(C)(C)ON=C2c2ccc(NC(C)=O)cc2)cc1,x,n,x,x
CC1(C(=O)Nc2ccc(Cl)c(Cl)c2)CCN1CCc1ccccc1 (stereo unspecified),x,n,x,x
COc1ccc(N2C(=O)CCC(C(=O)N3CCN(c4ccccn4)CC3)C2c2ccc(F)cc2)cc1 (stereo unspecified),n,n,n,n
Brc1ccc(CNCCCSc2ncccn2)cc1,35,n,n,n
COc1ccccc1Cc1c(-c2cccc(Cl)c2)nc2ccc(Cl)cn12,x,n,x,x
COc1ccc(CN2CNc3nc4ccccc4n3C2)cc1,n,n,22,n
